Sampled rows, rich in hits. Any-hit rate of the full collection: about 3.2%.
BRCA1 expr act – activators of BRCA1 expression; 380,000 compounds, 1.1% hits; Potency, µM (highest dose often 46.1 µM), inactives show top-dose activation, actives largely listed as activators; MCF7-BRCA1-FFLuc reporter, luminescence, 48 h; response scale: scaled: vehicle 0%, 10 µM genistein 100%; AID 624202; note: potency is the fitted concentration of half-maximal effect; nearly all actives have a fitted effect of over 80% in size
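Quantitative HTS in MCF7 cells stably reporting BRCA1 expression via firefly luciferase. Compound treatment lasts 48 h at 37 °C in phenol-red free MEM. Activation is expressed relative to genistein at 10 microM and DMSO.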
A549 viability – kills or reduces viability of A549 cells in Nrf2 counter-screen; A549 ARE-Fluc cells, CellTiter-Fluor viability, 18-24 h; Potency, µM (titrated, usually from 46 µM), for inactives: at the highest dose activity change, negative = cytotoxicity, hits mostly inhibitors; 390,000 compounds, 0.16% hits; note: potency is the fitted concentration of half-maximal effect; % is set by controls: 0 for no effect and ±100 for the full control effect
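A549 ARE_Fluc cells in 5% FBS OPTI-MEM were exposed to compounds in concentration-response for 18-24 h at 37 deg C. Viability was read by CellTiter-Fluor fluorescence (Ex 405/Em 525) after 30 min, before the luciferase read.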
IL2 activator – IL-2 activation; 360,000 compounds, 0.065% hits; activation, % (series mostly up to about 46 µM); IL-2 activation reporter assay, cell-based qHTS; stimulated with anti-CD3/CD4/CD28 beads; in transgenic mouse T cells; in the data active = activation above about 50%; inconclusive = mostly about 30% to 49%; note: 0% is about no effect
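Using fluorescent plate cytometry, EGFP and DsRed are detected in transgenic mouse T cells stimulated 18 h at 37 degrees C with antibody-coated beads after 60 min compound pretreatment.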
p53 reactivation – restores transcriptional activity of mutant p53. H1299 p53-A138V BP100-luciferase reporter, luminescence, 24 h. Potency, µM (doses to about 92.2 µM), for inactives: top-dose activity change, positive = activation, actives largely listed as activators. 320,000 compounds, 0.063% hits. AID 504706; note: potency is the fitted concentration of half-maximal effect; % of control where 0% means no effect; nearly all actives have a fitted effect of over 45% in size
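p53-null H1299 cells stably carrying temperature-sensitive p53-A138V and a BP100-luciferase reporter were pinned with compounds (4-point, 1:5 series) and held 24 hrs at 37 deg C. Luminescence was read 10 min after detection reagent.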
Nrf2 activator – activates Nrf2 signaling | AREc32 ARE-luciferase reporter (MCF7-derived line), luminescence, 24 h | Potency, µM (doses to about 46.1 µM), for inactives: at the top dose activation, most hits filed as activators | 410,000 compounds, 0.31% hits; note: potency is the fitted concentration of half-maximal effect; % of control where 0% means no effect; nearly all actives have a fitted effect of over 65% in size
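ARE activation measured as luciferase luminescence (Steady-Glo, 30 min RT) in AREc32_Fluc cells after 24 hr compound exposure at 37 deg C, 5% CO2; cells seeded overnight at 1000/well in OPTI-MEM, 5% FBS.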
Nrf2 inh – inhibitors of Nrf2 signaling; AID 504444; A549 ARE-Fluc reporter, luciferase luminescence, 18-24 h; Potency, µM (doses to about 46 µM), inactives show at the highest dose activity change, negative = inhibition, hits mostly inhibitors; 360,000 compounds, 2.1% hits; note: potency is the fitted concentration of half-maximal effect; % is set by controls: 0 for no effect and ±100 for the full control effect; nearly all actives have a fitted effect of over 60% in size
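Nrf2 function is reported as luminescence of an ARE-controlled luciferase in A549 cells. Compounds were tested at several concentrations, and a CellTiter-Fluor read on the same wells flagged cytotoxicity.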
Active calls of the source: *. Unless noted, calls come from the whole dose curve; as a rule, active = well fitted curve in the direction sought with a large enough effect; inconclusive = small, poorly fitted or top-dose-only effect, or another doubt; inactive = no such curve, though single readings can be large; an effect the other way counts as inactive or inconclusive.

How did CC(C)(C)c1cccc(S(=O)(=O)N2CCN(c3nc(-c4cccs4)nc4ccccc34)CC2)c1 do in these assays?
BRCA1 expr act: 0%; A549 viability: 3%; Nrf2 inh: -2%

Results for O=C(CSc1nc2ccc([N+](=O)[O-])cc2[nH]1)NC1CCCCCC1 ?
BRCA1 expr act: -77%; A549 viability: inconclusive; IL2 activator: -6; p53 reactivation: 14%; Nrf2 activator: 2%; Nrf2 inh: 13µM*

Results for CCOc1ccc(CCNC(=O)c2nc(-c3cccc(F)c3)n3c2CCCCC3)cc1OCC ?
A549 viability: inconclusive; Nrf2 activator: 0%; Nrf2 inh: 21µM*

How did COc1ccccc1C(=O)O/N=C(\N)c1ccc(Cl)cc1 do in these assays?
BRCA1 expr act: -41%; A549 viability: -2%; IL2 activator: 0; p53 reactivation: 16%; Nrf2 activator: inconclusive

How did COc1ccc(NC(C)C(=O)N/N=C/c2ccccc2OCc2cccc(Br)c2)cc1 (centres undefined) do in these assays?
BRCA1 expr act: -3%; A549 viability: 1%; IL2 activator: -4; p53 reactivation: inconclusive; Nrf2 activator: 0%; Nrf2 inh: inconclusive

How did CCCCC(=O)Nc1ccc(C2C(=O)c3ccccc3C2=O)cc1 do in these assays?
BRCA1 expr act: 4µM*; A549 viability: -6%; IL2 activator: 2; Nrf2 activator: 0%; Nrf2 inh: 7%

How did CCN(CC)S(=O)(=O)c1ccc2nc(NC(=O)c3ccc(Br)o3)sc2c1 do in these assays?
A549 viability: 3%; Nrf2 activator: 0%

Results for O=C(/C=C/c1ccc(Br)cc1)NC1CCCCCC1 ?
BRCA1 expr act: inconclusive; A549 viability: -7%; IL2 activator: -3; p53 reactivation: 10%; Nrf2 activator: 2%; Nrf2 inh: 17%

Results for O=C(CSc1nccn1Cc1ccccc1)NCc1ccco1 ?
A549 viability: -2%; Nrf2 activator: 3%

What do the screens show for `O=C(OCC#CCSc1nnc(-c2ccc3ccccc3c2)o1)c1cccs1`?
A549 viability: 1%; Nrf2 inh: inconclusive

How did O=C(NCC(c1ccccc1)c1ccccc1)c1nn(-c2ccccc2Cl)nc1CO do in these assays?
A549 viability: -22%; Nrf2 activator: -1%; Nrf2 inh: inconclusive

How did COc1ccc(-n2ccn(Cc3ccccc3Cl)c(=O)c2=O)cc1OC do in these assays?
A549 viability: 0%; Nrf2 activator: -1%; Nrf2 inh: 6%

Results for COc1cccc(CNC(=O)CN2CCC(c3nc4ccc(C)cc4[nH]3)CC2)c1 ?
BRCA1 expr act: -28%; A549 viability: 0%; IL2 activator: 0; p53 reactivation: -2%; Nrf2 activator: 0%; Nrf2 inh: 16µM*

Results for COc1ccccc1-c1nn(CCC(=O)Nc2ccc(C)cc2)c2nc(C)cc(C)c12 ?
BRCA1 expr act: -2%; A549 viability: -4%; Nrf2 activator: 0%; Nrf2 inh: 3%

What do the screens show for `Nc1cc(C2CCCC2)nn1-c1ccccc1`?
BRCA1 expr act: 10µM*; A549 viability: 2%; IL2 activator: 0; p53 reactivation: 12%; Nrf2 activator: 6%; Nrf2 inh: inconclusive

How did O=C(CCN1C(=O)/C(=C/c2ccccc2F)SC1=S)NCCCN1CCOCC1 do in these assays?
BRCA1 expr act: -1%; A549 viability: inconclusive; IL2 activator: -1; p53 reactivation: 27%; Nrf2 activator: 7%; Nrf2 inh: inconclusive

How did COCCNC(=O)c1cnn(-c2ccc(C)cc2C)c1C1CCN(C(=O)OC(C)(C)C)CC1 do in these assays?
A549 viability: 10%; Nrf2 activator: 0%; Nrf2 inh: -4%

Results for CC(C)CNc1nnnc2c1sc1nc(N3CCOCC3)c3c(c12)CC(C)(C)SC3 ?
BRCA1 expr act: -65%; A549 viability: -17%; IL2 activator: 0; p53 reactivation: 7%; Nrf2 activator: 0%; Nrf2 inh: 13µM*

How did Cc1nn(-c2ccccc2)c(Cl)c1C(=O)OC(C)C(=O)NC(=O)NC1CCCCC1 (centres undefined) do in these assays?
BRCA1 expr act: -26%; A549 viability: -12%; IL2 activator: -1; p53 reactivation: -32%; Nrf2 activator: 2%; Nrf2 inh: inconclusive

What do the screens show for `COc1cc(OC)c(C(=O)C=Cc2ccc(OC)c(OC)c2)c(OC)c1`?
BRCA1 expr act: -92%; A549 viability: -22%; IL2 activator: 0; Nrf2 activator: 11µM*; Nrf2 inh: inconclusive

What do the screens show for `CC(C)N(C(=O)COC(=O)c1ccc(Cl)c(S(N)(=O)=O)c1)C(C)C`?
BRCA1 expr act: 6%; A549 viability: 1%; IL2 activator: -7; p53 reactivation: -2%; Nrf2 activator: 0%; Nrf2 inh: 4%

How did CC(O)CN(CC(C)O)c1ccc2c(c1)Cc1cc([N+](=O)[O-])ccc1-2 (centres undefined) do in these assays?
BRCA1 expr act: -4%; A549 viability: inconclusive; IL2 activator: -3; Nrf2 activator: 4%; Nrf2 inh: inconclusive

How did Cc1ccc(NCC(=O)Nc2cccc(S(=O)(=O)N(C)C)c2)cc1S(=O)(=O)N1CCCCCC1 do in these assays?
BRCA1 expr act: -67%; A549 viability: inconclusive; IL2 activator: -4; p53 reactivation: -5%; Nrf2 activator: -1%; Nrf2 inh: 8.2µM*

Results for Oc1ccc(-c2csc(Nc3ncccn3)n2)c(O)c1 ?
BRCA1 expr act: 4.5µM*; A549 viability: -12%; IL2 activator: 0; p53 reactivation: 0%; Nrf2 activator: 5%; Nrf2 inh: inconclusive

Results for COc1ccc(CCNC(=O)c2ccc(SC)cc2OC)cc1 ?
BRCA1 expr act: -12%; A549 viability: -4%; IL2 activator: -1; p53 reactivation: -6%; Nrf2 activator: 0%; Nrf2 inh: -5%

How did O=C(N/N=C/C=C/c1ccco1)c1cccc([N+](=O)[O-])c1 do in these assays?
BRCA1 expr act: -28%; A549 viability: 8%; IL2 activator: -1; p53 reactivation: -2%; Nrf2 activator: 2.2µM*; Nrf2 inh: 12%

What do the screens show for `CCCCOc1ccc(-c2ncc(N)cn2)cc1`?
BRCA1 expr act: 2.5µM*; A549 viability: inconclusive; IL2 activator: 0; p53 reactivation: 19%; Nrf2 activator: 5%; Nrf2 inh: inconclusive

What do the screens show for `COCCn1c(C)cc(C2=NNC(=NC3CC3)SC2)c1C`?
BRCA1 expr act: -74%; A549 viability: -9%; IL2 activator: 0; p53 reactivation: -9%; Nrf2 activator: -3%; Nrf2 inh: 0.58µM*
